Values joined by “and” are separate entries in the source; they are usually repeats but may differ in a detail not shown here. Equal values may be shown once. Records with an inconclusive call do not appear. Some structures have more than one record in an assay (separate samples or runs), and their calls can disagree. Active and inactive are the calls of the source. Unless noted, calls follow the shape of the dose curve; as a rule, active = well fitted curve in the direction sought with a large enough effect in the repeat runs; inconclusive = weak or mixed curves; inactive = no such curve, though single readings can be large; an effect the other way counts as inactive or inconclusive.
Key:
[1] = qHTS assay to identify small molecule agonists of the vitamin D receptor (VDR) signaling pathway - cell viability counter screen (AID 743224); also: series mostly up to about 63 µM; % is scaled to controls: 0 for no effect and ±100 for the full control effect; nearly all actives have a fitted effect of over 50% in size
Procedure, shortened: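 Here cell health was gauged by luminescent ATP detection (CellTiter-Glo, 30 min RT) in VDR-bla cells that had been incubated with test compounds for 16 h at 37C and 5% CO2.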

[2] = qHTS assay to identify small molecule antagonists of the vitamin D receptor (VDR) signaling pathway - cell viability counter screen (AID 743225); also: nearly all actives have a fitted effect of over 50% in size; also: potency is read from the fitted curve at half-maximal effect
Procedure, shortened: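 Compounds were pinned onto VDR-bla HEK 293T cells together with 1-alpha,25-dihydroxyvitamin D3 at 3 nM final. After 16 h at 37C and 5% CO2 plus the reporter readout, cell viability was measured by CellTiter-Glo luminescence (30 min, room temperature).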

[3] = qHTS assay to identify small molecule agonists of the NFkB signaling pathway (AID 1159509; active = well fitted curve in the direction sought with a large enough effect in the signal ratio in the repeat runs, not every such curve was filed as active; the % refers to the signal ratio; also: series mostly up to about 61 µM; % is scaled to controls: 0 for no effect and ±100 for the full control effect)
Procedure, shortened: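 NFkB-bla ME-180 cells carry a beta-lactamase reporter under an NF-kB response element. They were plated overnight, then exposed to compounds for 5 h at 37 C. Read-out is LiveBLAzer FRET after 1.5 hr at room temperature (405 nm excitation; 460/530 nm emission).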

[4] = qHTS assay to identify small molecule agonists of the NFkB signaling pathway - cell viability counter screen (AID 1159515; calls by dose curve; also: series mostly up to about 61 µM; % is scaled to controls: 0 for no effect and ±100 for the full control effect; nearly all actives have a fitted effect of over 55% in size)
Procedure, shortened: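 5 hr compound treatment of NFkB-bla ME-180 cells (2,000/well, seeded overnight beforehand), followed by reporter substrate for 1.5 hr. CellTiter-Glo added afterward; luminescence after 30 min RT.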

[5] = qHTS assay to identify small molecule agonists of the endoplasmic reticulum stress response signaling pathway (AID 1159516; active = well fitted activation curve with a large enough effect in the signal ratio in the repeat runs, not every such curve was filed as active; the % refers to the signal ratio; also: % is scaled to controls: 0 for no effect and ±100 for the full control effect)
Procedure, shortened: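 Reporter HeLa cells (ESRE-beta-lactamase) underwent 5 hr compound incubation at 37 C and 5% CO2 in quantitative HTS format. Detection followed 2 hr of FRET substrate loading at room temperature.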

[6] = qHTS assay to identify small molecule agonists of the endoplasmic reticulum stress response signaling pathway - cell viability counter screen (AID 1159517; calls by dose curve;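 also: HeLa cells carrying an ER stress response element beta-lactamase reporter; series mostly up to about 61 µM; % is scaled to controls: 0 for no effect and ±100 for the full control effect; nearly all actives have a fitted effect of over 50% in size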)
Procedure, shortened: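 ESRE-bla HeLa cells, 1,500 per well, seeded overnight then treated with compounds for 5 hr at 37 C. After the beta-lactamase read, viability in the same wells is measured by CellTiter-Glo luminescence after 30 min at room temperature.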

[7] = biological target: Nuclear receptor ROR-gamma (Homo sapiens) (UniProt P51449); test: qHTS assay to identify small molecule antagonists of the retinoid-related orphan receptor gamma (ROR-gamma) signaling pathway (AID 1159521; also: nearly all actives have a fitted effect of over 50% in size; also: potency is read from the fitted curve at half-maximal effect)
Procedure, shortened: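 Test compounds were applied to Tet-on RORγ CHO cells 2 h ahead of doxycycline hyclate (1 uM final). Luciferase reporter activity was quantified by luminescence after 16 h at 37 C and 5% CO2.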

[8] = qHTS assay to identify small molecule agonists of the AP-1 signaling pathway - cell viability counter screen (AID 1159525; calls by dose curve; also: nearly all actives have a fitted effect of over 55% in size)
Procedure, shortened: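 AP-1-bla ME-180 cells in Opti-MEM with 0.5% dialyzed FBS, compound exposure 5 h at 37 C in 15-point titration. Viability read in the same wells as ATP content by CellTiter-Glo luminescence, normalised to tetra-n-octylammonium bromide and DMSO controls.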

[9] = qHTS assay to identify small molecule agonists of the AP-1 signaling pathway (AID 1159526; calls by dose curve; also: % is scaled to controls: 0 for no effect and ±100 for the full control effect)
[10] = biological target: Retinoic acid receptor RXR-alpha (Homo sapiens) (UniProt P19793); test: qHTS assay to identify small molecule agonists of the RXR signaling pathway (AID 1159527; calls by dose curve; also: nearly all actives have a fitted effect of over 35% in size; also: potency is read from the fitted curve at half-maximal effect)
Procedure, shortened: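 Using 9-cis retinoic acid as the reference agonist, chemicals were tested in HEK 293T cells […] for 16 hr; substrate loading lasted 2 hr at room temperature.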

[11] = qHTS assay to identify small molecule agonists of the RXR signaling pathway - cell viability counter screen (AID 1159529); also: nearly all actives have a fitted effect of over 50% in size; also: potency is read from the fitted curve at half-maximal effect
Procedure, shortened: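 Compounds dissolved in DMSO were pinned onto HEK 293T cells carrying a beta-lactamase reporter under RXR-alpha control and incubated 16 hr. Cytotoxicity was then quantified by CellTiter-Glo luminescence.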

[12] = qHTS assay to identify small molecule antagonists of the retinoid acid receptor (RAR) signaling pathway - cell viability counter screen (AID 1159551); also: % is scaled to controls: 0 for no effect and ±100 for the full control effect; nearly all actives have a fitted effect of over 35% in size
Procedure, shortened: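 Seed C3RL4 cells; next day add compound, then retinol to 1 uM final; incubate 6 h at 37 C; add CellTiter-Glo; read luminescence after 30 min at RT.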

[13] = qHTS assay to identify small molecule antagonists of the retinoic acid receptor (RAR) signaling pathway (AID 1159552)
Procedure, shortened: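 Test chemicals and DMSO controls were pin-transferred onto C3RL4 cells a day after seeding; retinol (1 uM final) followed at once. Luminescent reporter output was quantified after 6 hr of co-incubation and 30 min with detection reagent.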

[14] = qHTS assay to identify small molecule agonists of the retinoic acid receptor (RAR) signaling pathway (AID 1159553); also: % is scaled to controls: 0 for no effect and ±100 for the full control effect
Procedure, shortened: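 Activation of retinol signaling was monitored via a RARE luciferase reporter in C3RL4 cells. After 6 hr compound treatment at 37 C, detection reagent was added for 30 min at room temperature before luminescence reading.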

[15] = qHTS assay to identify small molecule antagonists of the estrogen related receptor (ERR) signaling pathway - cell viability counter screen (AID 1224818)
Procedure, shortened: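 In the same ERR cell assay, compound-treated wells (17.5 h, 37 C) were multiplexed with a fluorogenic viability reagent, CellTiter-Fluor, read after 30 min to flag cytotoxic substances.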

[16] = qHTS assay to identify small molecule antagonists of the estrogen related receptor signaling pathway with the pleiotropic PPARgamma coactivator (PGC) cell viability counter screen (AID 1224822)
Procedure, shortened: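 Compounds in DMSO, with positive and negative controls, were applied to PGC/ERR cells (2,000/well) and left 17.5 h at 37 C before CellTiter-Fluor detection.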

[17] = qHTS assay to identify small molecule antagonists of the retinoid-related orphan receptor gamma (ROR-gamma) signaling pathway - cell viability counter screen (AID 1159520)
Procedure, shortened: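 Tet-on ROR gamma CHO cells were given compounds for 2 hr, then doxycycline hyclate at 1 uM final, and incubated 16 hr at 37 C. Viability was measured as ATP content by CellTiter-Glo luminescence.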

[18] = qHTS assay to identify small molecule antagonists of the estrogen related receptor (ERR) signaling pathway (AID 1224819)
Procedure, shortened: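 qHTS in ERR cells, 2,000/well, 1536 format. Cpd (DMSO) added after 6 h settle, 18 h 37 C. One-Glo luminescence, 30 min RT.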

[19] = qHTS assay to identify small molecule agonists of the estrogen related receptor (ERR) signaling pathway (AID 1224820); also: % is scaled to controls: 0 for no effect and ±100 for the full control effect
Procedure, shortened: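 ERR reporter cell line (from NTP), 2,000 cells/well, incubated 6 h before compound addition, then 18 h at 37 C. Luminescence measured 30 min after One-Glo reagent at room temperature.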

[20] = system: estrogen-related receptor alpha (ERRalpha) with PGC-1alpha coactivator, human; test: qHTS assay to identify small molecule antagonists of the estrogen related receptor signaling pathway with the pleiotropic PPARgamma coactivator (PGC) (AID 1224821; calls by dose curve)
Procedure, shortened: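 PGC/ERR reporter cell line, plated 6 h before compound addition, then exposed 18 h at 37 °C. Luciferase activity read by luminescence 30 min after One-Glo addition; decrease indicates antagonism.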

Retinoic acid receptor RXR-alpha (Homo sapiens), sequence (P19793 whole entry, looked up): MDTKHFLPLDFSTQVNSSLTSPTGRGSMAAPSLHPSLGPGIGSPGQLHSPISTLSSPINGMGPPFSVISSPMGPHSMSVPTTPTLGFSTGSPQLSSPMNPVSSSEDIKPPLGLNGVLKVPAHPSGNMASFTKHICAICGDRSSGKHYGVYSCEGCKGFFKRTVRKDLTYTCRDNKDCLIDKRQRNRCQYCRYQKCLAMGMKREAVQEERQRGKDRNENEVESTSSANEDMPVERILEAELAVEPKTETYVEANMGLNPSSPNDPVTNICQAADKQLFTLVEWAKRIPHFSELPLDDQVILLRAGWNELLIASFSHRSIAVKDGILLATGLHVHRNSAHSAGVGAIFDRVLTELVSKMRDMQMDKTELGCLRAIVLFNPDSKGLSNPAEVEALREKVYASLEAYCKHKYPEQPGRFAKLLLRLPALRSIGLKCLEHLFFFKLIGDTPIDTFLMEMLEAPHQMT

CC(C(=O)O)c1ccc(CC2CCCC2=O)cc1 (configuration not stated)
inactive: Potency [1] | Potency [2] | outcome [3] | outcome [4] | outcome [5] | outcome [6] | Potency [7] | Potency [8] | outcome [9] | Potency [10] | Potency [11] | outcome [12] | Potency [13] | Potency [14] | outcome [15] | outcome [16]

COC(=O)c1c(Cl)c(Cl)c(C(=O)OC)c(Cl)c1Cl
inactive: Potency [1] | Potency [2] | outcome [3] | outcome [4] | outcome [5] | outcome [6] | outcome [17] | Potency [7] | Potency [8] | Potency [11] | outcome [12] | outcome [15] | outcome [18] | outcome [19] | outcome [20] | outcome [16]
inactive and 5.49 µM (active): Potency [10]

CC(C)(C)NCCNC(C)(C)C
inactive: Potency [1] | Potency [2] | outcome [3] | outcome [4] | outcome [5] | outcome [17] | Potency [7] | Potency [8] | outcome [9] | Potency [10] | Potency [11] | outcome [12] | Potency [13] | Potency [14]

CN(C)CCCN1c2ccccc2CCc2ccc(Cl)cc21
inactive: outcome [3] | outcome [4] | outcome [5] | outcome [17] | Potency [8] | Potency [10] | outcome [12] | outcome [18] | outcome [19] | outcome [20]
active: Potency [2] 38.9 µM | Potency [7] 19.3 µM | Potency [11] 38.9 µM

Cc1c(O)cccc1O
inactive: Potency [1] | Potency [2] | outcome [3] | outcome [4] | outcome [5] | outcome [17] | Potency [7] | Potency [8] | outcome [9] | Potency [10] | Potency [11] | outcome [12] | Potency [13] | Potency [14]

NS(=O)(=O)c1cc(C(=O)O)cc(N2CCCC2)c1Oc1ccccc1
inactive: Potency [1] | Potency [2] | outcome [3] | outcome [4] | outcome [5] | Potency [7] | Potency [8] | outcome [9] | Potency [10] | Potency [11] | outcome [12] | Potency [13] | Potency [14]

OC[C@]1(O)OC[C@@H](O)[C@H](O)[C@@H]1O
inactive: Potency [1] | Potency [2] | outcome [3] | outcome [4] | outcome [5] | Potency [7] | Potency [8] | outcome [9] | Potency [10] | Potency [11] | outcome [12] | Potency [13] | Potency [14]

C[C@](N)(Cc1ccc(O)cc1)C(=O)O
inactive: activity change, negative = cytotoxicity [1] -0.278% [at 5.95 µM] | viability change, negative = cytotoxic [2] 4.51% [at 6.95 µM] | activation [3] 0.267% [at 6.95 µM] | activity, negative = cytotoxic [4] 2.4% [at 6.95 µM] | activity change, negative = cytotoxicity [6] -6.6% [at 6.95 µM] | activity, negative = cytotoxicity [17] 1.71% [at 8.39 µM] | activity change, negative = inhibition [7] 10.5% [at 8.39 µM] | viability change, negative = cytotoxic [8] 6.35% [at 6.97 µM] | activation [9] -6.83% [at 6.97 µM] | activation [10] 8.62% [at 6.98 µM] | activity change, negative = cytotoxicity [11] 10.7% [at 6.97 µM] | activity change, negative = cytotoxicity [12] 0.103% [at 8.39 µM] | activity, negative = inhibition [13] -1.72% [at 8.39 µM] | activation [14] -0.945% [at 8.36 µM] | outcome [15] | outcome [18] | outcome [19] | outcome [20] | outcome [16]

COC(=O)CCSCCC(=O)OC
inactive: Potency [1] | outcome [3] | outcome [4] | outcome [5] | outcome [17] | Potency [7] | Potency [8] | outcome [9] | Potency [10] | Potency [11] | outcome [12] | Potency [13] | Potency [14]

Source: PubChem BioAssay (Tox21)
